Assay results as given in PubChem BioAssay (NCI).
The panel holds about 83,000 compounds, 20% with a hit somewhere; the sample as a whole holds those more often.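 Step 1: grow cells in 96-well plates. Step 2: add test compound at a single concentration. Step 3: incubate 48 h. Step 4: record percent growth.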 Activity calls are given as the source filed them. The calls were made as follows: active = growth percent below 10; inactive = the rest.

Legend:
Assay in all cases: NCI-60 one-dose screen, 48 h (100 = growth as untreated, 0 = no growth, -100 = all killed)
Conditions in all cases: 10 µM unless noted
[1] = system: NCI-H23 lung
[2] = system: NCI-H226 lung
[3] = system: NCI-H322M lung
[4] = system: HOP-62 NSCLC
[5] = system: NCI-H460 lung
[6] = system: HOP-92 NSCLC
[7] = system: NCI-H522 lung
[8] = system: A549/ATCC NSCLC
[9] = system: 786-0 renal
[10] = system: COLO 205 colon
[11] = system: DU-145 prostate
[12] = system: K-562 leukemia
[13] = system: MALME-3M melanoma
[14] = system: MDA-MB-231 breast
[15] = system: RXF 393 renal
[16] = system: SF-268 CNS
[17] = system: SF-295 CNS
[18] = system: SF-539 CNS
[19] = system: UACC-257 melanoma
[20] = system: M14 melanoma

Measured: growth

COc1ccc(-c2[nH]c3ccc(OC)cc3c2C=C(C#N)C#N)cc1
active: [7] -8.75% | [10] 5.59% | [12] 4.8% | [17] -47.1% | [20] -13.3%
inactive: [1] 32.9% | [2] 59.7% | [3] 58.8% | [4] 32.5% | [5] 17.2% | [6] 20.3% | [8] 32.5% | [9] 28.9% | [11] 12.5% | [13] 60% | [14] 53.7% | [15] 34.4% | [16] 52.7% | [18] 23.2% | [19] 60.2%

COc1cccc2c1-c1ccccc1C2=O
inactive: [1] 43.1% | [2] 84.1% | [3] 44.5% | [4] 37.4% | [6] 74% | [8] 23.3% | [9] 23.9% | [10] 11.6% | [11] 17.7% | [13] 59.7% | [14] 29.6% | [16] 48.2% | [19] 51.5%
active: [5] 7.57% | [7] -13.7% | [12] 8.78% | [15] -2.91% | [17] 9.85% | [18] -3.06% | [20] -1.41%

CCCCn1c(=O)c(/C=C/C(=O)/C=C/c2ccc(OC)cc2)cc2cc(Cl)ccc21
inactive: [1] 48.6% | [2] 70% | [3] 72.7% | [4] 102% | [5] 20.7% | [6] 102% | [7] 56.3% | [8] 51.1% | [9] 28.4% | [10] 88.3% | [11] 53.5% | [12] 25.2% | [13] 119% | [14] 83.8% | [15] 84.5% | [16] 42.6% | [17] 19.9% | [18] 91.8% | [19] 92.1% | [20] 95%

CCC[S@@](=O)c1ccc2nc(NC(=O)OC)[nH]c2c1
inactive: [1] 93.3% | [2] 85.6% | [3] 96% | [4] 66.2% | [5] 99.5% | [6] 84% | [7] 59.9% | [8] 65.7% | [9] 91.6% | [10] 96.4% | [11] 107% | [12] 40.9% | [13] 89.2% | [14] 83.3% | [15] 95.2% | [16] 96.1% | [17] 88% | [18] 90.8% | [19] 57% | [20] 73.2%

CC(=O)c1ccc(NC(=O)CSc2nnc(-c3cc(-c4ccc(C)cc4)nc4ccccc34)o2)cc1
inactive: [1] 27.6% | [2] 58.7% | [3] 86.5% | [4] 17.6% | [5] 10.5% | [6] 66.9% | [7] 23.2% | [8] 48.9% | [10] 77.4% | [11] 63.5% | [12] 38.1% | [15] 59% | [16] 55.2% | [17] 69.5% | [18] 53.7% | [19] 101% | [20] 57.9%
active: [9] 3.06% | [13] -5.39% | [14] -2.97%

CC(C)(C)c1nn(-c2ccccc2)c2c1COCN2Cc1ccc(Cl)cc1
inactive: [1] 84.7% | [2] 87.5% | [3] 101% | [4] 93% | [5] 81.1% | [6] 83.1% | [8] 115% | [9] 90% | [10] 101% | [11] 103% | [12] 47.5% | [13] 90.2% | [14] 95.1% | [15] 100% | [16] 103% | [17] 95.9% | [18] 83.6% | [19] 114% | [20] 91.8%
active: [7] 4.77%

C=C1C(=O)O[C@H]2[C@H]1CC/C(COC(=O)c1c[nH]c3ccccc13)=C\CC[C@@]1(C)O[C@@H]21
inactive: [3] 16% | [17] 50.2%
active: [1] -52.9% | [2] -78.3% | [4] -43.3% | [5] 2.46% | [6] -59.7% | [7] -66.7% | [8] -7.16% | [9] -92% | [10] -53.5% | [11] -68.6% | [12] -16.1% | [13] -73.7% | [14] -68.8% | [15] -90.6% | [16] -40.8% | [18] -61.3% | [19] -58.8% | [20] -64.7%
